# The list is not random: actives were taken first. Their share in the collection is about 21%.
# TDP1 cell noCPT: qHTS for Inhibitors of human tyrosyl-DNA phosphodiesterase 1 (TDP1): qHTS in cells in absence of CPT. DT40 Tdp1-/- hTDP1 cells, no CPT, ATP luminescence, 48 h. Potency, µM (series often up to 46.2 µM), inactives show at the top dose activity change, negative = growth inhibition, actives largely listed as inhibitors. actives 15% (n = 420,000). AID 686978, 2013; further: potency means the concentration at half of the fitted maximal effect; on the % scale 0 is the no-effect control and ±100 the full control effect; nearly all actives have a fitted effect of over 55% in size
#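 DT40 Tdp1-/-;hTDP1 cells, no CPT (DMSO vehicle only), 400 cells/well; compounds pin-transferred; ≥48 hr, 37 °C; CellTiter-Glo 30 min RT dark, luminescence read.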
# D3 antag: antagonists of human D3 dopamine receptor; P35462; D3R cells, DiscoveRx beta-arrestin luminescence, antagonist mode; active compounds read low; max response, negative = inhibition, %; actives 2.5% (n = 360,000); in the data active means max response below about -50%; inconclusive means no clear call, values can overlap the other calls; further: on the % scale 0 is the no-effect control and ±100 the full control effect
# Target sequence (P35462 whole entry, looked up): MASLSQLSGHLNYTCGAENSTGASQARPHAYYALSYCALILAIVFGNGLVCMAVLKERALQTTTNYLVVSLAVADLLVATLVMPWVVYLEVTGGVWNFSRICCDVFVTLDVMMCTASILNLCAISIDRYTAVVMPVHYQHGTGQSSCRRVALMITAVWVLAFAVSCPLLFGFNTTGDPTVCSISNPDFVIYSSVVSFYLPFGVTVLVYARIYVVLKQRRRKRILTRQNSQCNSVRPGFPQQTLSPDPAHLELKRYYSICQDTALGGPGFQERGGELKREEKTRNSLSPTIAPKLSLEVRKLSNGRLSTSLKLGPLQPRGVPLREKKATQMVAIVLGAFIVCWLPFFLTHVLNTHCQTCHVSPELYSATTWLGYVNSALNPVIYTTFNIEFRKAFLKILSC
#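 Cells plated overnight at 1500 cells/well, then exposed to library compounds with dopamine controls for 90 minutes at 37 degrees C. DiscoveRx reagent added for 30–60 minutes at room temperature; luminescence read, quantitative HTS format.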
# ClpP mod: qHTS Assay for Activators of ClpP; purified B. subtilis ClpP, FRET peptide cleavage, 20 min; Potency, µM (titrated, usually from 57.5 µM), inactives show top-dose activity change, negative = active; actives 1.9% (n = 340,000); active means well fitted falling curve with a large enough effect; inconclusive means small, poorly fitted or top-dose-only effect; inactive means no such curve, though single readings can be large or run the other way; further: potency means the concentration at half of the fitted maximal effect; the source files actives as falling curves though it sought activators and does not explain the sign; nearly all actives have a fitted effect of over 65% in size
# Target sequence (P80244 whole entry, looked up): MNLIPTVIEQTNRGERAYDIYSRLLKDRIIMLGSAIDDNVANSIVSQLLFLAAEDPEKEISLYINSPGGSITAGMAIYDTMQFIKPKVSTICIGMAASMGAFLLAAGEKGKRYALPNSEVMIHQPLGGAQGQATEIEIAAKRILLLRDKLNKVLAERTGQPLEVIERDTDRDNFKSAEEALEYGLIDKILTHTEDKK
#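 Buffer: 100 mM Tris/HCl pH8, 100 mM KCl, 0.05% low protease BSA, 2.5% glycerol, 0.01% Tween-20. ClpP 10 microg/mL final; 20 min RT; delta FRET normalized to ADEP and DMSO controls.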
# IL1B secr inh: inhibitors of inflammasome signaling (IL-1 beta secretion); THP-1 LPS/ATP IL-1B secretion, AlphaLISA, 16 h; active compounds read low; activity change, % at 57.5 µM; AID 743279; actives 4.7% (n = 360,000); in the data active means activity change below about -50%; inconclusive means mostly about -30% to -49%; further: on the % scale 0 is the no-effect control and ±100 the full control effect
#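 THP-1 cells pretreated 1 hr with compounds (up to 57.5 uM final), then stimulated with LPS (250 ng/mL final) plus ATP (1.25 mM final); secreted IL-1B measured by AlphaLISA after 16 hr, decreased signal indicating inhibition.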
# D3 ag: agonists of human D3 dopamine receptor; max activation, %; actives 0.58% (n = 410,000); AID 652048; D3R DiscoveRx beta-arrestin cells, luminescence, 90 min; P35462; in the data active means max activation above about 30%; further: 0% is about no effect
#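 Agonist mode: compounds and dopamine controls were applied to plated cells for 90 min at 37 degrees C after an overnight attachment at 1500 cells/well. Luminescent read-out followed 30 - 60 minutes at room temperature with DiscoveRx detection reagent.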
# TDP1 cell CPT: growth inhibition of DT40 Tdp1-/-;hTDP1 cells with camptothecin (screen for TDP1 inhibitors); Potency, µM (top dose mostly 46.2 µM), for the others: top-dose activity change, negative = growth inhibition, hits mostly inhibitors; chicken DT40 Tdp1-/-;hTDP1 cells + 20 nM CPT, ATP luminescence, 48 h; actives 12% (n = 420,000); further: potency means the concentration at half of the fitted maximal effect; on the % scale 0 is the no-effect control and ±100 the full control effect; nearly all actives have a fitted effect of over 55% in size
#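 Chicken DT40 Tdp1-/- cells stably complemented with human TDP1 were seeded at 400 cells/well in medium containing 20 nM camptothecin, exposed to pin-transferred compounds, and grown at 37 °C for at least 48 hr. Viability was read as ATP luminescence.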
# * = called active by the depositor; u = inconclusive; x = no result given; [ ] = another dose, or the depositor's remark. Unless noted, the call rests on the fitted dose curve; in most records, active means well fitted inhibition curve with a large enough effect; inconclusive means small, poorly fitted or top-dose-only effect; inactive means flat fitted curve, though single readings scatter.
SMILES,TDP1 cell noCPT,D3 antag,ClpP mod,IL1B secr inh,D3 ag,TDP1 cell CPT
COc1ccc(-c2nc3cnc(N(C)C)nc3n(C3CC3)c2=O)cc1,-17%,x,x,x,x,0%
CCOC(=O)c1cccc(NC(=O)C2CCN(S(=O)(=O)c3cn(C)cn3)CC2)c1,-18%,x,-1%,x,3,0%
COc1ccc(CCNC(=O)c2cc(-c3ccccc3)nc3ccccc23)cc1OC,x,x,-9%,x,-12,x
CCOC(=O)C1=C(C)N(c2ccccc2)C(=O)/C1=C\c1ccco1,u,-4,-2%,-59*,2,u
CCN1CCCC1CNC(=O)c1cnn(-c2nccc(-c3cccs3)n2)c1C1CC1 (centres undefined),-13%,x,x,x,x,6%[9.04 µM]
CC(=O)c1ccc(N(C(=O)CNC(=O)c2ccco2)C(C(=O)NC2CCCC2)c2cccnc2)cc1 (centres undefined),9%,16,x,-3,5,6%
Cc1ccc(-c2nc(CS(=O)CC(=O)NC3CCCC(C)C3C)c(C)o2)cc1 (centres undefined),11%,-10,-17%,-54*,-11,-17%
O=C(CC1CC2CCC1C2)NCCc1ccc(Cl)cc1 (centres undefined),-29%,-12,x,-22,-10,u
COc1ccc(CC(=O)Nc2ccc(-c3nc4ccccc4s3)c(C)c2)cc1OC,26µM*,x,u,x,2,u
CCOc1cc(/C=C2\CCCC(C(=O)C(F)(F)F)=C2O)ccc1O,23µM*,-52*,1%,u,-25,23µM*
O=C1NC[C@H](Cc2ccccc2)N(C[C@@H]2CCCN2C[C@H](Cc2ccc(O)cc2)N2C[C@H](Cc3ccc(O)cc3)N(CC3CCCCC3)C(=O)C2=O)C1=O,23µM*,20,0%,u,0,u
COc1ccc(-c2csc(NC(=O)c3cc(=O)c4ccccc4o3)n2)cc1OC,5.8µM*,15,1%,-19,-1,u
Cc1ccc(F)cc1C(=O)N1CCCCC1c1cc(C(=O)Nc2ccc(F)c(Cl)c2)no1 (centres undefined),15µM*,-21,-12%,-19,-8,21µM*
O=C(CCCCCN1C(=O)CCC1=O)Nc1ncn[nH]1,-6%,-53*,0%,0,1,-23%
Cc1ccc(OCCCCNC(C)(C)C)c([N+](=O)[O-])c1,u,u,-4%,u,-16,u
CCc1ccc(CNc2ccc3c(c2)ncn3C(C)(C)C)cc1,21µM*,0,u,-78*,0,21µM*
O=C1C2C3C=CC(c4ccccc4)(C2C(=O)N1c1cccc(Cl)c1)C1C(=O)N(c2cccc(Cl)c2)C(=O)C31 (centres undefined),15µM*,-9,-2%,-3,-2,15µM*
O=C(/C=C\c1ccco1)Nc1nc(-c2ccc3ccccc3c2)cs1,u,31,-18%,-72*,-7,u
COc1ccc(OC(C)C(=O)N2CCc3ccccc3C2)cc1 (centres undefined),21µM*,-11,-3%,35,-2,u
COCCNC(=O)CCc1c(C)nc2c(c(C)nn2-c2ccc(C)cc2)c1C,18µM*,4,4%,-3,0,u
Cc1cccc(CNC(=O)c2cnc3sc(N4CCOCC4)nn3c2=O)c1,-20%,x,u,x,-13,-11%
Cc1nonc1CC(=O)N1CCCC(C(=O)c2ccc(Cl)cc2)C1 (centres undefined),u,8,0%,-20,5,u
NCCOc1ccccc1-c1ccccc1,u,-4,-1%,-2,-27,u
CSc1ccc(S(=O)(=O)N2CCC(C(=O)NCc3ccccn3)CC2)cc1,-2%,-4,x,-15,4,-4%
Fc1ccccc1NC(=S)NCCc1cccc(Cl)c1,7.3µM*,-6,-1%,-88*,-11,8.2µM*
SMILES,TDP1 cell noCPT,D3 antag,ClpP mod,IL1B secr inh,D3 ag,TDP1 cell CPT
CCn1cc2nc(SCc3cc(C)ccc3C)n(Cc3ccc(Cl)cc3)c(=O)c2n1,u,x,-2%,x,0,u
S=C(NCc1ccco1)Nc1ccc(Br)cc1Cl,0%,10,x,-83*,-3,-1%
Cc1ccc2c(c1)C(=C(C#N)C#N)C(=O)N2CCN1CCOCC1,u,-15,0%,13,-2,16µM*
CC(C)C(C)NC(=O)COC(=O)c1cccc(C(=O)OCC(=O)NC(C)C(C)C)n1 (centres undefined),-14%,-2,0%,45,1,-5%
O=C(COc1ccc(Br)cc1Cl)NCCCN1CCOCC1,4%,10,-1%,0,-27,-30%
Cc1ccc(S(=O)(=O)NC2CC(=O)N(c3ccc4c(c3)OCCO4)C2)cc1 (centres undefined),u,-16,-4%,10,-8,u
FC(F)(F)c1cccc(Cc2noc(CN3CCCC(CN4CCCC4)C3)n2)c1 (centres undefined),u,-4,x,-11,-18,-25%
Cc1ccc(C(=O)Nc2ccc3c(c2)n(C)c(=O)c(=O)n3C)cc1,u,x,-11%,x,1,u
Cc1cccn2c(=O)c3cc(C(=O)NCc4ccco4)c(=N)n(C(C)C)c3nc12,-28%,-21,14µM*,-30,2,-26%
O=c1cc(CN2CCN(c3ccccc3F)CC2)c2cc(O)c(-c3ccccc3)cc2o1,6.5µM*,-24,-1%,32,-9,u
CC(C)(C)NC(=O)C1c2ccccc2OCC(=O)N1CCc1ccccc1 (centres undefined),1%,7,0%,41,2,10%
CN(C)CCn1c(=N)n(CC(O)c2ccc(Cl)c(Cl)c2)c2ccccc21 (centres undefined),23µM*,-16,-1%,x,-12,23µM*
CCc1ccc2nc3nc(C)cc(C)c3c(N)c2c1,11µM*,-9,11µM*,-104*,-8,u
O=C(O)CSCC(=O)NC1CCSC1=O (centres undefined),-5%,x,x,x,12,-11%
COCCCn1c(SC(C)C(=O)NC2CC2)nc2ccccc2c1=O (centres undefined),-5%,4,x,-12,-11,17%
CC(=O)Nc1ccc2sn(-c3ccccc3)c(=O)c2c1,2.1µM*,-9,-2%,-102*,-13,2.1µM*
c1ccc2c(-c3csc(-c4ccncc4)n3)c[nH]c2c1,15µM*,-16,0%,-15,1,18µM*
CCCC1(c2ccccc2)NC(=O)N(CC(=O)N(C)Cc2c(F)cccc2Cl)C1=O (centres undefined),u,1,0%,u,-1,u
